Source: PubChem BioAssay AID624125 (The Scripps Research Institute Molecular Screening Center, 2012)
The campaign covered roughly 360,000 compounds. About 2,600 (0.72%) were called active. The sample as a whole holds a higher share of actives than the screen did. Unmarked numbers belong to inactive results.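 The calls were made as follows: active = inhibition above its plate's cutoff, the mean inhibition of sample wells plus 3 SD (cut at about 27% in these data); inactive = the rest.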

target: Muscarinic acetylcholine receptor M4 (Homo sapiens) (UniProt P08173); test: human M4 muscarinic receptor antagonists, primary screen, CHO cells, Fluo-8 calcium fluorescence (AID 624125); settings: CHO-hM4 cells, ACh EC80, Fluo-8 calcium fluorescence; at 3 µM; stronger effect = higher value;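 also: 0% = acetylcholine EC80 with DMSO and 100% = DMSO without agonist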
Sequence (P08173 whole entry, looked up): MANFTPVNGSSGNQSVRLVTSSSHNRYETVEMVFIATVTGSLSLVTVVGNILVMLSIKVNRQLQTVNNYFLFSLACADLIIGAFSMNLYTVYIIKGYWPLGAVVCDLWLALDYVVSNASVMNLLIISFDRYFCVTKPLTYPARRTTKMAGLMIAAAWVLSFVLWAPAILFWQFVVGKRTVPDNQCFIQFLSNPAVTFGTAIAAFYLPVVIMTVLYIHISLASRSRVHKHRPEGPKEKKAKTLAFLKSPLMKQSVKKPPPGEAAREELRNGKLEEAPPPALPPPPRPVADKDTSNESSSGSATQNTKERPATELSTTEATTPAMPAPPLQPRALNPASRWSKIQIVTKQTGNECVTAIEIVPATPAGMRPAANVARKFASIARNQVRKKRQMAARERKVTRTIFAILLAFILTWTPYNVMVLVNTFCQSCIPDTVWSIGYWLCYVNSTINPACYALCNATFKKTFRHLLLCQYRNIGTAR

Compound | inhibition
Cc1ccc2cc(C#N)c(NCCNC(=S)NCCCN3CCOCC3)nc2c1 | -4.3%
CN(CCO)C(=O)c1nc[nH]c1C(=O)N(C)Cc1ccccc1 | -23.3%
COc1ccc(NC(=O)CCn2ccnc2)c(OC)c1 | 4.14%
Cc1cc(O)ccc1NC1=CC(=O)CC(C)(C)C1 | 2.61%
CC(=O)N1CCCc2cc(S(=O)(=O)N3CCCC(C(=O)N4CCN(c5cccc(Cl)c5)CC4)C3)ccc21 (centres undefined) | 43.8% (active)
COc1cc(C(=O)NCc2nnc(SCC(=O)Nc3nc4ccc(C)cc4s3)o2)cc(OC)c1OC | 1.54%
C=CCC(NC(=O)Cc1ccccc1)C(=O)NCCC (centres undefined) | 0.03%
COc1cc2c(cc1OC)C(c1cccc([N+](=O)[O-])c1)=NCC2 | -14.9%
Cn1c(Cc2cccc3ccccc23)nnc1SCC(=O)N1CCN(c2cccc(Cl)c2)CC1 | -1.27%
CCc1nc2c(OCCOc3ccc(F)cc3)cccn2c1N(C)C(=O)c1ccccc1F | 1.61%
CCN1CCN(c2ccc(S(=O)(=O)N3CCCCC3)cc2NC(=O)c2cccc(NC(C)=O)c2)CC1 | -6.66%
O=CNc1cc(-c2ccc(C(=O)N3CCOCC3)cc2)cn2c(-c3ccc(F)cc3)cnc12 | 0.14%
COc1ccccc1C(=O)NCCn1cc(SCC(=O)NCc2ccco2)c2ccccc21 | 6.25%
O=C(Nc1ccc(F)cc1)c1cc2c(s1)CCCC2 | 1.82%
CC(=O)N[C@@H](C)C(=O)N1CCC(n2nccc2NC(=O)CCCc2ccccc2)CC1 | -1.73%
C/C(=N\NS(=O)(=O)c1ccc(Cl)cc1)c1ccc(NC(=O)c2ccco2)cc1 | 7.91%
O=C(NNC(=O)C1C2CCC(C2)C1C(=O)O)c1ccc(Cl)cc1 (centres undefined) | 2.59%
O=C(CN1CCOc2ccccc21)N1CCC(Cc2ccccc2)CC1 | -1.37%
COc1ccc(C(=O)OCC(=O)NCC2CCCO2)cc1[N+](=O)[O-] (centres undefined) | -10.6%
CCC1SC(CC)C(=O)N(CC(=O)NC2CCCCC2)C1=O (centres undefined) | 4.12%
COc1ccccc1CNC(=O)c1ccc(Cl)c(S(=O)(=O)N2CCCC2)c1 | -5.41%
CCCCN(CCCC)CCC(O)c1cc2c(Cl)cc(Cl)cc2c2cc(C(F)(F)F)ccc12 (centres undefined) | -6.99%
COC(=O)c1ccc2nc(-c3ccccc3)c(Cc3ccc(OC)cc3C)n2c1 | 11.4%

Compound | inhibition
CC1(C)C2CC[C@]3(C)C(CC=C4[C@@H]5C[C@@](C)(CO)CC[C@]5(C(=O)O)CC[C@]43C)[C@@]2(C)CC[C@@H]1O (some centres undefined) | 45.8% (active)
CCOC(=O)[C@H]1[C@H]2COc3ccccc3[C@@H]2N2C(=O)CN(Cc3ccccc3)C(=O)[C@@]12C | -1.92%
CC(C)C(NS(=O)(=O)c1cccs1)C(=O)Nc1nc(C(C)(C)C)cs1 (centres undefined) | -1.31%
CCN(CC)Cc1nc2sc(C)c(C)c2c(=O)[nH]1 | 34.7% (active)
O=C(CSCc1c(F)cccc1Cl)NCC1CCCO1 (centres undefined) | -3.01%
C=CC1=C(C(=O)O)N2C(=O)[C@@H](NC(=O)/C(=N\OCC(=O)O)c3csc(N)n3)[C@H]2SC1 | -25.2%
COC(=O)c1sccc1NC(=O)CC1C(=O)NCCN1C(=O)Nc1ccc(F)cc1F (centres undefined) | -7.71%
C[C@H]1CN([C@@H](C)CO)C(=O)Cc2cc(NC(=O)Cc3ccccc3)ccc2O[C@H]1CN(C)S(=O)(=O)c1cccs1 | 35.1% (active)
CCN(CC(=O)Nc1ccccc1OC)C(=O)CC1CC2CCC1C2 (centres undefined) | 0.94%
COc1ccc(CN2CCN(Cc3cn(C)nc3-c3ccccc3)CC2CCO)c(C)c1C (centres undefined) | -2.82%
C[C@H]1CN([C@@H](C)CO)C(=O)CCCn2nncc2CO[C@@H]1CN(C)S(=O)(=O)c1cccc(C#N)c1 | -12.9%
CC(Sc1nncn1C)C(=O)Nc1cc(C(F)(F)F)ccc1N1CCOCC1 (centres undefined) | -5.32%
Nc1nc(NCc2ccccc2)n(-c2ccccc2)n1 | -15.7%
Cc1cccc(NC(=O)c2nc[nH]c2C(=O)NCC(=O)OCc2ccccc2)c1 | 29.3% (active)
CC(C)[C@@H]1COC(c2cccc(C3=N[C@H](C(C)C)CO3)c2)=N1 | 7.38%
O=C(O)C(c1ccccc1)C1(O)CCCCC1 (centres undefined) | -13.2%
CN(CCc1ccccc1)c1ccc([N+](=O)[O-])cn1 | 10.7%
CCCCN(C)c1ccc([N+](=O)[O-])cc1 | 12.1%
O=C(Nc1ccccc1)c1nnsc1S(=O)(=O)c1ccc(Cl)cc1 | 70.3% (active)
Fc1cccc(Cc2c(-c3ccc(Cl)cc3)nc3ccc(Cl)cn23)c1 | -24.1%
CC(C)c1ccc(-c2noc(C3CCCN(S(C)(=O)=O)C3)n2)cc1 (centres undefined) | -17.6%
CN(C)c1ccc(N/C=C/C(=O)C(F)(F)F)cc1 | -4.11%
Cc1cc(C)cc(C(=O)N(CCc2ccccc2)C2=CC3CCC(C2)N3C)c1 (centres undefined) | 2.44%

Compound | inhibition
Cc1ccc(NC(=O)C(C)OC(=O)Cc2c[nH]c3ccccc23)cc1S(=O)(=O)N1CCOCC1 (centres undefined) | -17.2%
CC(=O)NC(C(=O)NCC(N)=O)C(C)C (centres undefined) | -7.93%
CCN(CC)P(=O)(C(NC(=O)OC)C(F)(F)C(F)(F)C(F)(F)C(F)F)N(CC)CC (centres undefined) | 2.64%
Cc1ccccc1C(OCCN(C)C)C1CCCCC1 (centres undefined) | 83% (active)
O=C(CSCc1ccc([N+](=O)[O-])cc1)Nc1cccc(C(=O)Nc2ccccc2C(=O)O)c1 | 7.83%
CCCCCCCCCCOC(=O)Cn1c(COc2cccc(OC)c2)[n+](C)c2ccccc21 | 36% (active)
O=C(/C=C/[C@H]1O[C@@H](n2ccc(=O)[nH]c2=O)[C@H](O)[C@@H]1O)NCc1ccccn1 | -0.74%
COc1ccc(NC(=O)/C(Cl)=C(/Cl)S(=O)Cc2ccc(C)cc2)cn1 (centres undefined) | 50.8% (active)
Cc1ccc(C(=O)O)cc1S(=O)(=O)NCC1CCCO1 (centres undefined) | 0.46%
CC1(C)C[C@H]2C3=CCC4[C@@]5(C)CC[C@H](O)[C@](C)(CO)C5CC[C@@]4(C)[C@]3(C)C[C@@H](O)[C@@]2(CO)[C@@H](O)[C@@H]1O (some centres undefined) | -13.3%
CN1CCN(C2Cc3ccc(Cl)cc3Sc3ccc(F)cc32)CC1 (centres undefined) | 38.1% (active)
CCN(CC)CCCC(C)n1c2nc(=O)[nH]c(=O)c-2nc2cc(Cl)ccc21 (centres undefined) | 38.6% (active)
COc1ccc(C(O)(C2CCCCC2)C(CN2CCCC2)c2ccccc2)cc1 (centres undefined) | 5.79%
COc1ccc(OCCCCN2CCC(C)CC2)cc1 | 9.1%
COc1ccc(OCC(=O)Nc2cc(C)c(Cl)cc2OC)c([N+](=O)[O-])c1 | -4.9%
O=C(CN1CCCCCC1)Nc1ccc(Cl)cc1F | -14.1%
Cc1c(C(=O)Nc2ccccc2)sc2nc3n(c(=O)c12)CCCCC3 | -0.96%
CC(C)(O)C#Cc1ncc(C(F)(F)F)cc1Cl | 3.84%
CCCCNc1c(-c2cccc(Sc3ccc(OC)cc3)c2)nc2ccccn12 | 48.5% (active)
COc1ccccc1S(=O)(=O)NCc1ccc(C(=O)N(C)Cc2ccc(F)cc2)cc1 | 0.25%
C#CCNC(=O)C1=C[C@@H](c2ccccc2)[C@H](CCCO)[C@@H](OCC)O1 | 12.4%
COC(CCN(C)C)(c1ccccc1)c1ccccc1 | 3.06%
O=S(=O)(c1cccc(-c2cn3ccccc3n2)c1)N1CCCC1 | -2.49%

Compound | inhibition
O=C1c2ccccc2C(=O)N1CCC(O)C[N+](=O)[O-] (centres undefined) | -2.27%
CCC1OC(c2ccc([N+](=O)[O-])cc2)=Nc2ccccc21 (centres undefined) | 31.2% (active)
Cc1ccccc1C(OCC(O)CN1CCCCC1CCO)c1ccccc1 (centres undefined) | 8.86%
Cc1nc(N)c(Br)c(C)c1Br | -2.18%
CCOC(=O)N1CCN(C(=O)c2cn(C)c3ccc(S(=O)(=O)N4CCCC4)cc3c2=O)CC1 | 58.7% (active)
CCOc1cc(NC(=O)c2ccccc2C(=O)O)c(OCC)cc1NC(=O)c1ccccc1F | -12.1%
CN(Cc1cccnc1)C(=O)c1cc(COc2ccc3ncccc3c2)on1 | 44.2% (active)
NC(=O)c1cc(S(=O)(=O)NCCCc2ccco2)cs1 | 3.61%
OCCC1CN(Cc2ccc3nsnc3c2)CCN1C1CCCC1 (centres undefined) | 47.5% (active)
O=C(O)C1CCN1C1CCCCC1 (centres undefined) | 2.3%
CCC(=O)Nc1ccc2nc(C)n(Cc3ccccc3Cl)c(=O)c2c1 | 6.19%
CC1(c2cccc(Br)c2)NC(=O)N(CC(=O)NCCC2=CCCCC2)C1=O (centres undefined) | -1.54%
CCCCSc1nc2c(c(=O)n1CC)SC(C)C2 (centres undefined) | -22.6%
C=CCSc1nc(N)cc(=O)[nH]1 | 4.39%
O=C(Nc1ccc2c(c1)OCCO2)C(C1CC1)N1CCC(Cc2ccccc2)CC1 (centres undefined) | 28.2% (active)
Cc1cccc(CSc2ccc(-c3cccs3)nn2)c1 | -4.51%
Cc1ccc(NC(=O)C(C)OC(=O)C2CC3CCCC(C2)C3=O)cc1S(=O)(=O)N1CCOCC1 (centres undefined) | -3.85%
CN(CCC#N)c1ncnc2scc(-c3ccccc3)c12 | -1.83%
Clc1ccc(C=NC23CN4CN(CN(C4)C2)C3)cc1 | -1.64%
CCC(C(=O)OCCN(CC)CC)c1ccccc1 (centres undefined) | 54.1% (active)
